From PubChem
PAFAH2 FP inh – PAFAH2 enzyme inhibitors, primary screen, biochemical, fluorescence polarization, human | recombinant PAFAH2, FP-rhodamine activity probe | inhibition, % at 3.39 µM | 340,000 compounds, 0.99% hits;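 active means inhibition above the mean over all tested compounds plus 3 SD, cut at about 30% in these data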;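 further: inhibitors block probe labeling of enzyme so polarization drops; 0% = enzyme with DMSO and 100% = wells lacking PAFAH2 protein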
PP5 primary – PP5 phosphatase inhibitors, primary screen, biochemical, fluorescence; inhibition, % at 6.7 µM; Serine/threonine-protein phosphatase 5 (Homo sapiens), P53041; AID 1987, 2009; 320,000 compounds, 0.18% hits; purified PP5c, OMFP substrate fluorescence;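 active means inhibition above the campaign's mean inhibition across all tested compounds plus 3 SD, cut at about 9.5% in these data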;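 further: 0% = DMSO only and 100% = 100 µM cantharidin control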
Fh CTSL1 inh – Fasciola hepatica cathepsin L1 inhibitors, primary screen, counter-screen for PFM18AAP inhibitor project, biochemical, QFRET, fluorogenic peptide substrate; recombinant F. hepatica cathepsin L1, Z-Leu-Arg-MCA fluorescence; inhibition, % at 5.96 µM; 300,000 compounds, 0.49% hits; AID 1906, 2009;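 active means inhibition above the mean of all tested compounds plus 3 SD, set per screening campaign, cut at about 17% in these data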;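 further: 0% = plate median of test compound wells and 100% = 1 µM Z-Phe-Ala-diazomethylketone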
pPAFAH inh – pPAFAH enzyme inhibitors, primary screen, biochemical, fluorescence polarization, human. Platelet-activating factor acetylhydrolase (Homo sapiens), Q13093. recombinant pPAFAH, FP-rhodamine probe fluorescence polarization. inhibition, % at 3.39 µM. 330,000 compounds, 1.5% hits. AID 463082, 2010;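 active means inhibition above the mean inhibition across the screen plus 3 SD, cut at about 25% in these data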;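 further: inhibitors block binding of the rhodamine activity-based probe so polarization drops; 0% = enzyme with DMSO and 100% = wells lacking pPAFAH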
Target sequence (Q13093 whole entry, looked up): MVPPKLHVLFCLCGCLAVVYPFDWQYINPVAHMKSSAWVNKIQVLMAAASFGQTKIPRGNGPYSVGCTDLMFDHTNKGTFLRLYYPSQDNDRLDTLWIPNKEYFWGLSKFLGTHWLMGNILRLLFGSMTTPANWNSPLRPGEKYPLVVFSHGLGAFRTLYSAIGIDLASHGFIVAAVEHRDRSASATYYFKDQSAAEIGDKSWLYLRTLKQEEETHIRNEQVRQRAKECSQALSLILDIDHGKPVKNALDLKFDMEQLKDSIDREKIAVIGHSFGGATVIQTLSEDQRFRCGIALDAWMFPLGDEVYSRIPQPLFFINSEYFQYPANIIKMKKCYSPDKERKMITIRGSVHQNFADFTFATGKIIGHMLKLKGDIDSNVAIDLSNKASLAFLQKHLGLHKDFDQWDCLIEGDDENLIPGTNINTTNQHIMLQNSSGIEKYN
PAFAH1B3 FP inh – PAFAH1B3 enzyme inhibitors, primary screen, biochemical, fluorescence polarization, human; Platelet-activating factor acetylhydrolase IB subunit alpha1 (Homo sapiens), Q15102; recombinant PAFAH1B3, FP-rhodamine probe; inhibition, % at 3.39 µM; 340,000 compounds, 0.28% hits;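 active means inhibition above the screen-wide average of all tested compounds plus 3 SD, cut at about 25% in these data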;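 further: 0% = enzyme with DMSO only and 100% = wells lacking PAFAH1B3 protein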
PAFAH1B2 inh – PAFAH1B2 enzyme inhibitors, primary screen, biochemical, fluorescence polarization, human | AID 492953, 2010 | recombinant PAFAH1B2, FP-rhodamine activity probe | Platelet-activating factor acetylhydrolase IB subunit alpha2 (Homo sapiens), P68402 | inhibition, % at 3.39 µM | 340,000 compounds, 1.2% hits;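 active means inhibition above the mean of all tested compounds plus 3 SD, cut at about 24% in these data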;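 further: 0% = enzyme with DMSO and 100% = wells lacking PAFAH1B2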
pPAFAH confirm – pPAFAH (PLA2G7) enzyme inhibitors, confirmation, biochemical, fluorescence polarization, human; shares compounds with pPAFAH inh; recombinant pPAFAH, FP-Rh probe fluorescence polarization; inhibition, % at 3.39 µM; 2,300 compounds, 72% hits;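 active means mean inhibition of the triplicate above the hit cutoff set for the earlier primary screen, cut at about 25% in these data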;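 further: 0% = enzyme with DMSO and 100% = wells lacking pPAFAH enzyme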
* hit, by the source's call; . = no result given. Most compounds without a hit are left out; they make up all but 3% or so of the library.

SMILES	PAFAH2 FP inh	PP5 primary	Fh CTSL1 inh	pPAFAH inh	PAFAH1B3 FP inh	PAFAH1B2 inh	pPAFAH confirm
CSCCC(NC(=O)c1ccco1)C(=O)NCc1ccc(F)cc1 (configuration not stated)	5	1	0	0	3	5	.
COc1ccc(/C=C/C(=O)OCc2cc(=O)n3c(n2)sc2ccccc23)cc1	-2	2	0	-4	-16	3	.
CN(C)c1ccc(N2C(=O)CSC2=S)cc1	-9	0	-1	37*	-10	-3	0
CCc1ccc(N2CC(C(=O)Nc3cccc(S(=O)(=O)N4CCCC4)c3)CC2=O)cc1 (configuration not stated)	-12	0	3	1	-7	-2	.
CCc1cc2c(=O)[nH]c(-c3ccncc3)nc2s1	-4	-2	2	-1	-3	5	.
COC(=O)c1cc(S(=O)(=O)N2CCC(C)CC2)ccc1F	-9	1	-1	0	6	20	.
CCOc1ccc(C2OC34CCCCC3C(C#N)(C#N)C2(C#N)C(=N)O4)cc1OC (configuration not stated)	46*	2	-2	42*	43*	37*	1
O=C(CNC(=O)c1cccc(Br)c1)N/N=C/c1cccs1	1	2	-4	4	12	2	.
O=C(/C=C/c1ccc(O)c(O)c1)c1ccc(S(=O)(=O)N2CCCCCC2)cc1	8	1	-6	50*	16	1	89*
COc1ccc(NS(=O)(=O)c2ccc(O)c(NC(=O)c3ccc(S(=O)(=O)N4CCCCCC4)cc3)c2)cc1	-26	-1	2	46*	-16	1	57*
O=C(COC(=O)c1ccc(Cl)nc1)Nc1ccc(S(=O)(=O)N2CCCC2)cc1	2	2	-9	-2	2	2	.
Cc1ccc(C(NC(=O)C(C)C)c2cc([N+](=O)[O-])c3cccnc3c2O)cc1 (configuration not stated)	17	5	1	54*	17	5	74*
Cc1cc(/C=N/Nc2ccc([N+](=O)[O-])cn2)c(C)n1-c1ccc(C(=O)O)cc1	8	3	8	54*	11	-1	18
CC(OC(=O)CCCN=C1NS(=O)(=O)c2ccccc21)C(=O)N(C)c1ccccc1 (configuration not stated)	1	0	-3	68*	6	-1	0
O=C(O)CCc1ccc(-c2ccc(Br)cc2)n1Cc1ccco1	18	2	-2	45*	-3	5	33*
Cc1ccc([N+](=O)[O-])cc1NC(=O)CSc1n[nH]c(-c2cccnc2)n1	2	2	1	3	0	8	.
O=C(Nc1cc(S(=O)(=O)N2CCOCC2)ccc1O)c1ccc(NS(=O)(=O)c2ccc(Cl)s2)cc1	2	-1	7	45*	-4	7	45*
CC(C)(C)c1cc(C(=O)N/N=C/c2ccc(-c3ccccc3[N+](=O)[O-])o2)n[nH]1	9	3	4	58*	5	5	9
Cc1ccccc1NC(=O)COC(=O)C1=COCCO1	21	2	.	0	7	3	.
COc1ccc(NC(=O)N2CCN(C(=O)Nc3ccc(OC)cc3)CC2)cc1	-4	-2	-6	1	11	6	.
CC(=O)OCCCNc1cc(SCc2ccco2)c2nonc2c1[N+](=O)[O-]	13	3	0	39*	3	-1	3
NC1=NC(c2ccccc2C(F)(F)F)N(c2ccc(F)c(Cl)c2)C(N)=N1 (configuration not stated)	-5	-2	0	-3	-1	6	.
CN(C(=O)CSc1nc(O)cc(=O)n1C1CCCC1)c1ccccc1	-9	-1	-2	48*	8	4	8
CCOC(=O)/C(C#N)=C/Nc1ccccc1NS(=O)(=O)c1cccc(C(C)=O)c1	1	2	2	35*	5	-2	9
Nc1ccc(O)cc1C(=O)OCC(=O)c1ccc(C2CCCCC2)cc1	12	6	-2	51*	5	6	26*
SMILES	PAFAH2 FP inh	PP5 primary	Fh CTSL1 inh	pPAFAH inh	PAFAH1B3 FP inh	PAFAH1B2 inh	pPAFAH confirm
COc1ccc2[nH]c(O)c(N=NC(=O)c3ccc(NS(=O)(=O)c4cccs4)cc3)c2c1	23	0	.	44*	32*	21	39*
NC1=NC(=O)/C(=C/c2cc(Br)c(O)c(Br)c2)S1	10	-10	2	48*	34*	-3	42*
NC(=O)c1cc[n+](CC(=O)NC(=O)Nc2ccccc2)cc1	-3	2	.	0	10	4	.
CC(C)(C)c1ccc(OCC(=O)Nc2cccc(S(=O)(=O)NC3=NCCCCC3)c2)cc1	-4	3	.	4	9	1	.
Cc1sc2nc(CN3CCOCC3)nc(N3CCN(S(=O)(=O)c4ccccc4)CC3)c2c1C	2	3	.	6	4	-2	.
O=C(O)Cc1c[nH]c2cccc(O)c12	9	0	-1	47*	19	12	9
O=C(CNC(=O)c1ccccc1)Oc1cccc(Cl)c1	.	1	-6	7	.	.	.
CCc1ccc(NC(=O)C(=O)NCC2CCCN2S(=O)(=O)c2cccs2)cc1 (configuration not stated)	-3	0	1	6	5	-3	.
CC(=O)Nc1nc(C)c(-c2csc(Nc3cccc(C(C)=O)c3)n2)s1	11	1	-2	38*	11	10	37*
O=C(Cc1ccccn1)c1ccc(Cl)cc1	-6	0	-2	3	1	6	.
CC(NCCN(C)C)C(=O)C12CC3CC(CC(C3)C1)C2 (configuration not stated)	-1	1	-1	0	0	14	.
CC(=O)c1ccc(NC(=O)c2ccc3nc(-c4ccco4)c(-c4ccco4)nc3c2)cc1	15	-3	-2	62*	23	6	50*
N#C/C(=C\c1ccc[nH]1)C(=O)Nc1ccccc1[N+](=O)[O-]	12	3	-1	20	11	2	.
CC(OC(=O)/C=C/c1ccc2ccccc2n1)C(=O)NCc1ccccc1 (configuration not stated)	-8	0	-39	6	5	5	.
CC(CCCCCCCCC(=O)O)N(CCO)C(=O)OC(C)(C)C (configuration not stated)	3	0	.	0	5	11	.
CSc1ccc(/C=C/C(=O)c2c(O)cc(C)oc2=O)cc1	7	1	3	19	5	8	.
Cc1cc(C)c(NC(=O)COC(=O)C2CCC2)c(Cl)c1	5	1	-25	3	-1	-6	.
